The campaign covered roughly 360,000 compounds. About 11,000 (3.1%) were called active. This excerpt belongs to a sample that is enriched for actives. Values without a mark were called inactive. Cut-off read from the data, not from the text of the source: active = activity change below about -30%; inactive = the rest.
Molecular target: D(1A) dopamine receptor (Homo sapiens) (UniProt P21728)
Test: Antagonist of Human D 1 Dopamine Receptor: qHTS
Conditions: HEK293 TREx D1 cells, calcium flux, dopamine EC80; at 10 µM; stronger effect = lower value
Summary of the method: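 After overnight tetracycline induction at 30 C, force-coupled D1 HEK293 cells took up a no-wash calcium dye at room temperature. Compounds were added and monitored 180 s, and the response to EC80 dopamine was then recorded.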
% is set by controls: 0 for no effect and ±100 for the full control effect.

Chain of D(1A) dopamine receptor (Homo sapiens) (P21728 whole entry, looked up): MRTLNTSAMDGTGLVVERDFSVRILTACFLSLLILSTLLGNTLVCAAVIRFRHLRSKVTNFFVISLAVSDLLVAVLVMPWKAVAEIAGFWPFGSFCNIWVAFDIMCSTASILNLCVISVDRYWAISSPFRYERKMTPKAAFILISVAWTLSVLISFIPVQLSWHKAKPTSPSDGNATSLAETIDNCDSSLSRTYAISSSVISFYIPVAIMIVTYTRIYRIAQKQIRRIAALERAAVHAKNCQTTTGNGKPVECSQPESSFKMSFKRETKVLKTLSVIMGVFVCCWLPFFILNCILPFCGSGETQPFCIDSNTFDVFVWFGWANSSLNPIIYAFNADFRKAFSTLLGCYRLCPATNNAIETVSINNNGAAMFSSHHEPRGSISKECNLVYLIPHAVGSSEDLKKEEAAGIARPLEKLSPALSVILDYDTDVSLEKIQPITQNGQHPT

Row | Compound | activity change, negative = inhibition
1 | Cc1cc2nc(-c3ccc(NC(=O)c4cc5ccccc5o4)cc3)oc2cc1C | -20.5%
2 | CCOC(=O)c1c(CN2CCOCC2)n(-c2ccccc2)c2ccc(O)cc12 | 2.3%
3 | Cc1ccsc1C1C(C#N)=C(N)OC2=C1C(=O)CC(C)(C)C2 (stereo not drawn) | -36.3% (active)
4 | Cn1c(=O)c(C(=O)O)nn(-c2ccccc2)c1=O | -4.78%
5 | Cc1ccc(S(=O)(=O)N2CCCc3cc(NS(=O)(=O)c4cc(C)ccc4C)ccc32)cc1 | -3.71%
6 | CCC(C)c1ccc2oc(-c3ccc(NC(=O)c4cc5ccccc5o4)cc3)nc2c1 (stereo not drawn) | -6.42%
7 | Cc1ccc2nc(/C(C#N)=C/c3ccccc3F)[nH]c2c1 | 2.38%
8 | COc1cccc(NC(=O)CC2C(=O)NCCN2C(=S)Nc2ccc(F)cc2)c1 (stereo not drawn) | -8.91%
9 | Cc1oc2ccc(O)c(CN3CCCCC3)c2c1C(=O)Nc1cccc(C(F)(F)F)c1 | 11.6%
10 | CSc1ccc(CCNC(=O)c2cc(C)nc3c2c(C)nn3-c2cccc(F)c2)cc1 | -11.8%
11 | COc1ccc(-c2nc3ccc(C(=O)NCc4ccc(C)cc4)cc3nc2-c2ccc(OC)cc2)cc1 | -1.2%
12 | C/C(=C/c1ccccc1)C(=O)N1CCN(c2ccccc2)CC1 | -2.86%
13 | Cc1ccc(-n2c(=O)c3cccnc3n2CC(=O)NCc2ccc(F)cc2)cc1C | 4.39%
14 | Cc1ccccc1CNC(=O)CCCn1nc(C)c2sc3ccccc3c2c1=O | -0.115%
15 | CCSc1ncc(Cl)c(C(=O)Nc2c(C(=O)c3ccccc3)oc3ccccc23)n1 | -6.04%
16 | CC(=O)N1c2ccccc2CC1C(=O)N1CCN(c2ccc(F)cc2)CC1 (stereo not drawn) | 9.38%
17 | COc1ccc(C2Nc3ccccc3C(=O)N2Cc2ccccc2)cc1Cn1nnc2ccccc21 (stereo not drawn) | 12.5%
18 | CCn1c(CNC(=O)C23CC4CC(CC(C4)C2)C3)nnc1SCC(=O)Nc1ccc(OC)cc1 | 17.4%
19 | COc1ccc(-c2nn(CC(=O)Nc3ccccc3F)c3c2cnc2ccc(F)cc23)cc1 | -0.202%
20 | O=C(NCCNc1ccccc1[N+](=O)[O-])c1ccccc1F | 18.2%

Row | Compound | activity change, negative = inhibition
21 | Cc1ccc(CNC(=O)CCc2c(C)nn(-c3ccc(N4CCCC4)nn3)c2C)cc1 | -0.419%
22 | CCOc1ccc(N(CC(=O)NCCc2ccc(OC)cc2)S(C)(=O)=O)cc1 | 6.98%
23 | COc1ccc(Cl)cc1S(=O)(=O)N1CCC(c2ccncc2)CC1 | 8.07%
24 | COCCCNC(=S)N1CCN(c2nc(-c3cccc(OC)c3)cs2)CC1 | -31% (active)
25 | CCOC(=O)N1CCN(C(=O)c2ccc(S(=O)(=O)Nc3cccc(C(F)(F)F)c3)cc2)CC1 | -41.7% (active)
26 | CC(NC(=O)CCc1cn(Cc2ccccc2Cl)c2ccccc12)c1ccccc1 (stereo not drawn) | -6.68%
27 | O=C(COc1ccc(Cl)cc1[N+](=O)[O-])N1CCCCC1 | 15.9%
28 | COc1ccc(C(=O)Nc2cccc(C(=O)OCc3cc(=O)n4c5c(sc4n3)CCCC5)c2)cc1 | -2.93%
29 | O=C1C=C(c2ccc(Cl)cc2)C(=O)N1Nc1ccccc1 | -47.7% (active)
30 | O=C(/C=C/c1cn(CC(O)CN2CCc3ccccc32)c2ccccc12)c1ccc(Br)cc1 (stereo not drawn) | -3.99%
31 | COc1cc2c(cc1OC)C(COc1ccc(F)cc1)N(C(=O)c1ccccc1F)CC2 (stereo not drawn) | 1.87%
32 | Cc1nc(SCC(=O)N2CCN(c3ccccc3)CC2)[nH]c(=O)c1C | -2.36%
33 | Cc1ccc(NC(=O)CCCNC(=O)c2ccc(Cl)cc2)cc1S(=O)(=O)N1CCCCC1 | 35.4%
34 | COc1cc(OC)c(-n2cc(-c3ccc(Cl)cc3)[nH]c2=O)cc1Cl | -36.2% (active)
35 | Cc1ccc(NC(=S)N(CCN(C)C)Cc2cccs2)cc1C | -42.5% (active)
36 | COc1ccccc1NC(=O)c1cc(C2CC2)nc2c1c(C)nn2-c1ccc(C)cc1 | 3.81%
37 | Cc1ccc(Cl)cc1NC(=O)CCS(=O)(=O)c1ccc(Br)s1 | 6.29%
38 | CN(C)c1ccc(C(=O)NCC(=O)OC(C(=O)Nc2cc(C(F)(F)F)ccc2Cl)c2ccccc2)cc1 (stereo not drawn) | -15.1%
39 | CC(C)Cn1c(=O)c2ccccc2n2c(CCC(=O)N3CCN(c4cccc(Cl)c4)CC3)nnc12 | -9.12%
40 | COc1ccc(C2Nc3ccccc3C(=O)N2c2ccc(Cl)cc2)cc1Cn1cc([N+](=O)[O-])cn1 (stereo not drawn) | -30.3% (active)

Row | Compound | activity change, negative = inhibition
41 | CC(=O)c1c(C)n(S(=O)(=O)c2ccc(Cl)cc2)c2ccc(NS(=O)(=O)c3ccc(Cl)cc3)cc12 | 0.214%
42 | Cc1ccc(Cn2c(CCCNC(=O)C3CCCCC3)nc3ccccc32)cc1 | 10.5%
43 | Cc1cc(Cl)c(S(=O)(=O)N(C)C)cc1OCC(N)=O | 5.54%
44 | CC1CN(C(=O)CCC(=O)NCCCN2CCC(Cc3ccccc3)CC2)c2cc(Cl)ccc2O1 (stereo not drawn) | -43.5% (active)
45 | COc1ccc(NC(=O)CN2CCCN(Cc3ccccc3)S2(=O)=O)cc1 | -2.48%
46 | COc1cccc(-n2cc(C(=O)NCc3cccc(Cl)c3)c3ccccc3c2=O)c1 | -9.19%
47 | Cc1ccc(CCNC(=O)c2ccc3c(c2)N(Cc2cc(C)ccc2C)C(=O)c2ccccc2S3=O)cc1 (stereo not drawn) | -1.98%
48 | CCCC(=O)Nc1cc(C(=O)NCc2ccc(OC)cc2)ccc1S(=O)(=O)c1ccc(Cl)cc1 | 3.26%
49 | CCOC(=O)c1c(C)[nH]c(CCC(=O)NCCCN2CCN(c3cc(C)ccc3C)CC2)c1C | -11.7%
50 | COc1cc(C(=O)N/C(=C\c2cn(C)c3ccccc23)C(=O)N2CCOCC2)cc(OC)c1OC | -33.6% (active)
51 | Cc1ccc(NC(=O)C(C)OC(=O)Cc2c[nH]c3ccccc23)cc1S(=O)(=O)N1CCOCC1 (stereo not drawn) | -47.8% (active)
52 | Cc1cccc(NC(=S)NCCc2ccc(Cl)cc2)c1C | -8.27%
53 | O=C1CSC2(C(=O)N(Cc3ccccc3)c3ccccc32)N1c1cccc(F)c1 (stereo not drawn) | -4.64%
54 | CCC(=O)N1CCc2cc(S(=O)(=O)NC(C(=O)Nc3ccc(C(C)=O)cc3)C(C)C)ccc21 (stereo not drawn) | -1.32%
55 | CCOC(=O)c1c(C)[nH]c(CCC(=O)NCCCN2CCN(c3cccc(Cl)c3)CC2)c1C | -31.4% (active)
56 | CCC(C(=O)OCC(=O)Nc1ccc(C(=O)Nc2ccc(OC)cc2)cc1)c1ccccc1 (stereo not drawn) | -57.6% (active)
57 | O=C(NCc1ccccc1)C1CCN(S(=O)(=O)c2ccc3[nH]c(=O)ccc3c2)CC1 | 16.6%
58 | CCN(Cc1ccccc1)C(=O)Cc1ccc(OC)c(S(=O)(=O)N2CCOCC2)c1 | -8.6%

Source: PubChem BioAssay AID504652 (National Center for Advancing Translational Sciences (NCATS), 2011)
